Consider nine molecules from the supplement of paper PMC4840960.

Molecules are shown by their SMILES. ± gives the standard deviation of the averaged measurements.

The subject of assay [1] is E18 rat cortical neuron-glia co-culture. The assay is described as follows: fiber score / MBP score (myelination specific beyond OL differentiation) (ratio); higher = more myelination-specific MBP alignment. To be noted: treatment time: 8 days (DIV5-DIV13). The gist of the method: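 Fiber score divided by MBP score is the read-out; fiber score is continuous MBP fiber length per Olig2+ nucleus, and MBP score is thresholded MBP area × intensity per Olig2+ nucleus. Primary E18 rat cortical co-cultures were dissociated with papain and seeded at 20,000 cells/well on poly-d-lysine/laminin 96-well plates. Library compounds at 1 or 5 µM were given in myelination medium from DIV5 to DIV13, after which cells were fixed in 4 % paraformaldehyde, immunostained for MBP and Olig2 with DAPI, and imaged in four 10X fields per well in duplicate wells.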

For assay [2] the test system is unchanged. As to the kind of experiment: myelination (MBP fiber length per Olig2+ nucleus), % of 1 µM DAPT response (DMSO = 0) (% of DAPT); higher = more myelination, active = 50 or more. The conditions noted are these: treatment time: 8 days (DIV5-DIV13). The method in brief:
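Four 10X fields in each of duplicate wells were analysed after cultures were fixed in 4 % paraformaldehyde and immunostained for MBP and Olig2, with DAPI as the nuclear counterstain. The cultures were papain-dissociated primary E18 rat cortical co-cultures at 20,000 cells/well on poly-d-lysine/laminin 96-well plates, dosed with library compounds at 1 or 5 µM in myelination medium from DIV5 to DIV13. The myelination readout was continuous straight MBP fiber length per Olig2+ nucleus, with 0.1 % DMSO set to 0 and a 1 µM positive control set to 100.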

As to `CN1CC[C@]2(c3cccc(O)c3)Cc3nc4ccccc4cc3C[C@H]2C1`, the figures for the “fiber score / MBP score” value in assay [1] (1 µM) and in assay [1] (5 µM) were 0.572 and 0.822, respectively. The myelination was -18.1 (inactive) in assay [2] (1 µM) and 2.91 (inactive) in assay [2] (5 µM).

In the case of `CN1C(=O)COc2c(C(=O)NC3CN4CCC3CC4)cc(Cl)cc21` (stereo unspecified) [Azasetron], the “fiber score / MBP score” value in assay [1] (1 µM) is 0.754; in assay [1] (5 µM), 0.901. In addition, the myelination is -6.5 (inactive) in assay [2] (1 µM) and 2.28 (inactive) in assay [2] (5 µM).

Turning to `N=C(NCc1ccc(Cl)cc1)SCCCc1c[nH]cn1` [Clobenpropit], the “fiber score / MBP score” value stood at 0.723 in assay [1] (1 µM) and 0.822 in assay [1] (5 µM). The myelination in assay [2] (1 µM) was -13 (inactive); in assay [2] (5 µM) it was 3.66 (inactive).

With `CC[C@]1(O)CC[C@H]2[C@@H]3CCC4=CCCC[C@@H]4[C@H]3CC[C@@]21C` [Ethylestrenol], the “fiber score / MBP score” value stood at 0.661 in assay [1] (1 µM) and 1.72 in assay [1] (5 µM). In addition, the myelination in assay [2] (1 µM) is -13.8 (inactive); in assay [2] (5 µM), 204 (active).

For `Cc1ccc(-c2nc3ccc(C)cn3c2CC(=O)N(C)C)cc1` [Zolpidem], the “fiber score / MBP score” value in assay [1] (1 µM) was 0.967; in assay [1] (5 µM), 0.776. Moreover, the results for the myelination in assay [2] (1 µM) and in assay [2] (5 µM) were -6.37 (inactive) and -13.3 (inactive), respectively.

Consider `C[C@]12CC[C@H]3[C@@H](CCC4=CC(=O)CC[C@@]43C)[C@@H]1CC[C@@H]2O` [Testosterone], for which the “fiber score / MBP score” value in assay [1] (1 µM) came out at 0.988 ± 0.093; in assay [1] (5 µM) it was 0.928 ± 0.1. For the same molecule, the figures for the myelination in assay [2] (1 µM) and in assay [2] (5 µM) were -4.77 (inactive) and -15.4 (inactive), respectively.

Take `CC(NC(C)(C)C)C(=O)c1cccc(Cl)c1` (stereo unspecified) [Bupropion]: the “fiber score / MBP score” value in assay [1] (1 µM) was determined as 0.583 ± 0.43; in assay [1] (5 µM) it was 0.467 ± 0.35. Also, the myelination in assay [2] (1 µM) was -29.5 (inactive); in assay [2] (5 µM), -31.8 (inactive).

Consider `C[C@]12C/C(=C/O)C(=O)C[C@@H]1CC[C@@H]1[C@@H]2CC[C@@]2(C)[C@H]1CC[C@]2(C)O` [Oxymetholone], for which the “fiber score / MBP score” value in assay [1] (1 µM) was 0.813; in assay [1] (5 µM), 0.965. For the same molecule, the figures for the myelination in assay [2] (1 µM) and in assay [2] (5 µM) were -11.9 (inactive) and -8.04 (inactive), respectively.

On to `CC(C)N(CCC(C(N)=O)(c1ccccc1)c1ccccn1)C(C)C` (stereo unspecified) [Disopyramide], for which the figures for the “fiber score / MBP score” value in assay [1] (1 µM) and in assay [1] (5 µM) were 0.453 and 0.371, respectively. Besides, the results for the myelination in assay [2] (1 µM) and in assay [2] (5 µM) were -13.9 (inactive) and -13.6 (inactive), respectively.
